PubChem BioAssay AID1159580 (chemical genetic matrix, 2015)
Values joined by “and” are separate entries in the source; they are usually repeats but may differ in a detail not shown here. Equal entries are not always repeated. About 2,000 (36%) of roughly 5,500 compounds were called active. Not shown: some 18% with an inconclusive outcome. No stated cut-off is given here; in the data, active means normalized growth mostly below about 0.91 (no sharp cut-off); inconclusive means no clear call, values can overlap the other calls; inactive means mostly above about 0.92. This is one part of the list.

Assay: chemical genetic growth profiling, strain panel (AID 1159580);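 further: tested at 20 µM; growth read once vehicle control cultures reached saturation at 30 °C; 1 = growth at the plate median or of vehicle wells; lower values mean less growth of the strain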
Settings: S. cerevisiae deletion strains, growth OD

Measured: normalized growth

CNC(=O)O/N=C(\C)SC
inactive: locus YAL013W, strain DEP1, active compounds read low 1 | locus YAL021C, strain ccr4, active compounds read low 0.987 | locus YAL026C, strain drs2, active compounds read low 1 | locus YAL030W, strain snc1, active compounds read low 1.01 | locus YBL061C, strain skt5, active compounds read low 1 | locus YBR009C, strain hhf1, active compounds read low 1.01 | locus YBR021W, strain FUR4, active compounds read low 1.03 | locus YBR023C, strain chs3, active compounds read low 1 | locus YBR171W, strain sec66, active compounds read low 1 | locus YBR229C, strain ROT2, active compounds read low 1.01 | locus YBR231C, strain swc5, active compounds read low 1 | locus YBR279W, strain paf1, active compounds read low 0.999 | locus YCL011C, strain gbp2, active compounds read low 1.01 | locus YCL016C, strain dcc1, active compounds read low 0.998 | locus YCL029C, strain bik1, active compounds read low 0.983 | locus YCL061C, strain MRC1, active compounds read low 1 | locus YCL069W, strain vba3, active compounds read low 1 | locus YCR088W, strain abp1, active compounds read low 1 | locus YDL005C, strain med2, active compounds read low 1 | locus YDL035C, strain GPR1, active compounds read low 1.02 | locus YDL040C, strain nat1, active compounds read low 0.999 | locus YDL074C, strain BRE1, active compounds read low 1.07 | locus YDL101C, strain DUN1, active compounds read low 1.02 | locus YDL134C, strain PPH21, active compounds read low 1.01 | locus YDL185W, strain tfp1, active compounds read low 0.988 | locus YDL192W, strain arf1, active compounds read low 0.981 | locus YDR001C, strain nth1, active compounds read low 1 | locus YDR069C, strain doa4, active compounds read low 1 | locus YDR101C, strain arx1, active compounds read low 0.983 | locus YDR137W, strain rgp1, active compounds read low 1.01 | locus YDR150W, strain NUM1, active compounds read low 1.01 | locus YDR159W, strain sac3, active compounds read low 1 | locus YDR162C, strain NBP2, active compounds read low 0.987 | locus YDR195W, strain ref2 0.971 | locus YDR297W, strain sur2, active compounds read low 1.02 | locus YDR318W, strain mcm21, active compounds read low 0.994 | locus YDR334W, strain swr1, active compounds read low 0.999 | locus YDR335W, strain msn5, active compounds read low 0.997 | locus YDR388W, active compounds read low 0.984 | locus YDR392W, strain spt3, active compounds read low 1 | locus YDR502C, strain sam2, active compounds read low 0.993 | locus YEL003W, strain gim4, active compounds read low 1 | locus YEL037C, strain rad23, active compounds read low 1 | locus YEL061C, strain CIN8 (second series), active compounds read low 1 | locus YEL061C, strain CIN8, active compounds read low 1.01 | locus YER015W, strain faa2, active compounds read low 0.982 | locus YER016W, strain bim1, active compounds read low 1 | locus YER110C, active compounds read low 0.977 | locus YER111C, strain swi4, active compounds read low 0.996 | locus YER155C, strain BEM2 (second series), active compounds read low 1.01 | locus YER155C, strain BEM2, active compounds read low 1.01 | locus YER167W, strain BCK2, active compounds read low 0.993 | locus YFR010W, strain ubp6, active compounds read low 0.997 | locus YGL078C, strain dbp3, active compounds read low 0.98 | locus YGL086W, strain mad1, active compounds read low 0.984 | locus YGL167C, strain pmr1, active compounds read low 0.996 | locus YGL173C, strain kem1, active compounds read low 0.991 | locus YGL227W, strain vid30, active compounds read low 1.01 | locus YGL240W, strain doc1, active compounds read low 0.987 | locus YGL248W, strain PDE1, active compounds read low 1.04 | locus YGL253W, strain hxk2, active compounds read low 0.998 | locus YGR078C, strain PAC10, active compounds read low 1 | locus YGR135W, strain pre9, active compounds read low 0.998 | locus YGR229C, strain SMI1, active compounds read low 1.03 | locus YGR252W, strain gcn5, active compounds read low 0.986 | locus YHR013C, strain ard1, active compounds read low 0.998 | locus YHR027C, strain rpn1, active compounds read low 0.989 | locus YHR030C, strain SLT2, active compounds read low 0.988 and 1.07 | locus YHR079C, strain IRE1 (second series), active compounds read low 0.993 | locus YHR079C, strain IRE1, active compounds read low 1.05 | locus YHR094C, strain hxt1, active compounds read low 0.983 | locus YHR129C, strain ARP1, active compounds read low 1.01 | locus YHR142W, strain chs7, active compounds read low 1.01 | locus YHR200W, strain rpn10, active compounds read low 0.99 | locus YIL066C, strain RNR3, active compounds read low 1.03 | locus YIL073C, strain SPO22, active compounds read low 0.995 | locus YIL125W, strain kgd1, active compounds read low 0.986 | locus YIR030C, strain dcg1, active compounds read low 0.98 | locus YJL092W, strain hpr5, active compounds read low 0.996 | locus YJL095W, strain BCK1 (second series), active compounds read low 0.996 | locus YJL095W, strain BCK1, active compounds read low 1.01 and 1.04 | locus YJL115W, strain asf1, active compounds read low 1 | locus YJL129C, strain trk1, active compounds read low 1.01 | locus YJL134W, strain LCB3, active compounds read low 1.02 | locus YJL154C, strain vps35, active compounds read low 0.999 | locus YJL164C, strain tpk1, active compounds read low 1 | locus YJL166W, strain qcr8, active compounds read low 1 | locus YJL168C, strain set2, active compounds read low 0.989 | locus YJL187C, strain SWE1 (second series), active compounds read low 1.01 | locus YJL187C, strain SWE1, active compounds read low 1.02 | locus YJR043C, strain POL32, active compounds read low 1.01 | locus YJR066W, strain TOR1, active compounds read low 0.988
